Pf apPOL inh: Pf-apPOL inhibitors, biochemical, fluorescence | Plasmodium falciparum apicoplast DNA polymerase (apPOL) | Recombinant Pf-apPOL, molecular beacon fluorescence, 1.5 h | inhibition, % at 10 µM | 0.25% of 210,000 active | AID 1794808, 2022
mHTT-CaM PPI inh: mutant huntingtin-calmodulin interaction inhibitors – biochemical, AlphaScreen, primary screen; AlphaScreen His-mHTT/GST-CaM binding, luminescence; inhibition, % at 15 µM; 3.6% of 190,000 active;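 further: 0% = both proteins with DMSO and 100% = one protein alone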
An asterisk follows results filed as active; / = not tested or not shown. Most compounds without a hit are left out; they make up all but 3.5% or so of the library. No stated cut-off is given here; in the data, active means inhibition above about 50%; inactive means the rest.

SMILES	Pf apPOL inh	mHTT-CaM PPI inh
CCN(CCCNC(=O)c1nn(-c2ccccc2OC)c(=O)c2ccccc12)c1cccc(C)c1	-1	62*
CC(C)C1C(=O)N(Cc2cn(CC3CCCCC3)nn2)CCS(=O)(=O)N1Cc1ccc(-c2ccc(F)nc2)cc1 (stereo not drawn)	0	25
Cc1c(NC(=O)c2cc([N+](=O)[O-])ccc2Cl)c(=O)n(-c2ccccc2)n1C	-1	-1
O=C(c1cccnc1)N1CCCC1c1cccc(F)c1 (stereo not drawn)	-4	6
CCN(CCCNC(=O)c1c(C)cc(=O)oc1C)c1cccc(C)c1	-9	64*
O=C(Nc1ccc2c(N3CCOCC3)ncnc2c1)c1cccc(F)c1	0	6
COc1ccc(CNCc2ccc3c(c2)OCO3)cc1Br	5	-1
O=C(CN1C(=O)/C(=C/c2ccccc2F)Sc2ccccc21)N1CCN(C2CCCCC2)CC1	-22	75*
COc1ccc(NC(=O)C2CCCN(c3cnn(Cc4ccccc4)c(=O)c3)C2)c(C)c1 (stereo not drawn)	-3	10
Cn1c(=N)n(CC(O)c2ccc(Cl)c(Cl)c2)c2ccccc21 (stereo not drawn)	-5	3
Cc1ccc(NC(=O)N2CC(c3nc(C)no3)C3(CCOCC3)C2)cc1 (stereo not drawn)	-4	-3
COc1ccc(-c2csc(/C(C#N)=C/c3ccco3)n2)cc1	4	-11
COc1ccc(OCC2c3cc(OC)c(OC)cc3CCN2C(=O)c2c(F)cccc2F)cc1 (stereo not drawn)	82*	30
CC1CCC2(CC1)N=C(c1ccccc1)C(=O)N2CC(=O)Nc1ccc(F)c(F)c1 (stereo not drawn)	-7	76*
Cc1noc(C)c1CC(=O)N1CCc2ccccc2C1C (stereo not drawn)	1	-6
CCC(CC)C(=O)N1CCc2c(c(C(=O)NCc3ccc(F)cc3)nn2C)C1	-8	58*
CC1C(=O)N(c2cccc(Br)c2)CCN1C(=O)c1cccc(Cl)c1 (stereo not drawn)	-1	-5
Cc1ccc2c(c1)NC1(CCN(C(=O)c3ccc(F)cc3)CC1)c1cccn1-2	-5	87*
CC(=O)N1CCN(CC(=O)N2N=C(c3ccccc3)CC2c2ccc(C)cc2)CC1 (stereo not drawn)	-5	64*
Cc1cc(Cl)ccc1OC(C)C(=O)NCc1cccnc1 (stereo not drawn)	2	8
O=C1CCN(CCc2ccccc2)CCN1[C@H](COc1ccccc1)Cc1ccccc1	-4	98*
O=C(Nc1nnc(N=Cc2ccc([N+](=O)[O-])s2)s1)c1ccccc1[N+](=O)[O-]	-1	17
CCOc1cccc(C(Nc2ccccn2)c2ccc3ccc(C)nc3c2O)c1 (stereo not drawn)	-1	59*
Oc1ccc(-c2[nH]ncc2Oc2ccccc2)c(O)c1O	-2	100*
COc1ccc(NS(=O)(=O)c2ccc3[nH]c(=O)sc3c2)cc1	-1	-5
SMILES	Pf apPOL inh	mHTT-CaM PPI inh
O=[N+]([O-])c1ccc(S(=O)(=O)Nc2cccc(I)c2)cc1	-10	14
CC(Oc1cc2oc(=O)cc(-c3ccccc3)c2cc1Cl)C(=O)O (stereo not drawn)	-1	100*
FC(F)(F)c1cccc(-c2nc3ccccc3[nH]2)c1	0	-3
CCCC(=O)N1CCC(O)(c2ccccc2)C(N2CCCC2)C1 (stereo not drawn)	-11	6
CN1CCCc2cc(C(CNC(=O)C(=O)Nc3ccc4c(c3)OCCO4)N(C)C)ccc21 (stereo not drawn)	-10	37
COc1ccc2c(c1)c(=O)oc1cc3occ(-c4ccc(Cl)cc4)c3cc12	1	5
COc1ccc(-n2nc(C(=O)NCC(=O)NCc3ccccc3)c3ccccc3c2=O)cc1Cl	-6	98*
COc1ccc(C2CC(=O)C3=C(C2)Nc2ccccc2NC3c2cc(C)ccc2C)cc1 (stereo not drawn)	0	62*
Cc1nc2c3ccccc3nc(SCc3ccc(F)cc3)n2n1	-3	2
Cn1nnnc1SCC(=O)NCCn1nc(-c2ccc(F)cc2)ccc1=O	-4	-13
COc1ccc(NC(=O)c2csc(-c3ccc(C)n3C)n2)cc1	-3	62*
COCCCNC(=O)c1cccc(C2CCCN(C(=O)Nc3ccccc3)C2)c1 (stereo not drawn)	6	-1
CCOc1cccc2cc(-c3csc(NC(=O)c4ccc([N+](=O)[O-])o4)n3)oc12	-4	-6
COc1cc(OC)c(-n2cc(-c3cc4ccccc4oc3=O)[nH]c2=O)cc1Cl	-1	0
COc1cccc(CNC(=O)c2cc3c(n2C)CCN(Cc2ccc(F)cc2)C3)c1OC	-8	25
NC(=Nc1nc2c(c(=O)[nH]1)CCC2)Nc1ccccc1	-2	1
CC(C)C(=O)NCc1csc(C2CCN(C(=O)C3CCC3)CC2)n1	0	-10
CC(C)S(=O)(=O)c1ccc(CC(=O)N(CCc2cccs2)C2CC2)cc1	-5	-13
O=C(c1cc2ccccc2[nH]1)N1CCC2(C1)NC(=O)N(Cc1ccc(F)cc1)C2=O (stereo not drawn)	-2	-2
Cc1ccc(NC(=O)c2ccc([N+](=O)[O-])c(C)c2)cc1Cl	-6	-2
CCn1cccc(-c2nnc(SCC(=O)NCc3ccco3)n2C)c1=O	26	-7
C=CCN1C(=O)C(=O)c2cc(Br)ccc21	3	9
C=CCSc1nnc2c(n1)OC(/C=C/c1ccco1)Nc1ccccc1-2 (stereo not drawn)	-8	30
CN(C)c1ncncc1N1CCC(C(=O)NCc2cccs2)CC1	-3	-1
O=C(O)CCCN1C(=O)C(=Cc2cccc(O)c2)SC1=S	-4	13
SMILES	Pf apPOL inh	mHTT-CaM PPI inh
COCCNC(=O)N1CCC2(CC1)Nc1cc(F)ccc1-n1cccc12	6	36
O=C1OC(c2ccc(Cl)cc2)=N/C1=C\N1CCCCC1	0	6
N#C/C(=C\c1ccc(O)cc1O)c1nc2ccccc2[nH]1	0	72*
Cc1ccccc1-c1cc(-c2ccccc2O)n[nH]1	-4	52*
O=C(c1ccccc1Br)N1CCC(c2nnc(-c3ccc(F)cc3)o2)CC1	-3	-8
Cc1ccc(Cc2c(C)nc(C)nc2N2CCN(C(=O)C3CC3)CC2)cc1	3	6
CC(=O)N1CCc2ccc(NC(=O)Nc3ccccc3Cl)cc2C1	-11	-5
CCOc1ccc2c(=O)c(-c3ccc(OC)cc3)coc2c1	-9	-3
CS(=O)(=O)N(Cc1ccccc1)c1ccc(C(=O)NCc2ccncc2)cc1	-4	-1
N#Cc1c(S)[nH]c(C(F)(F)F)cc1=O	/	-3
O=C1CSC(c2cn(-c3ccccc3)nc2-c2ccc(Cl)cc2)N1Cc1cccnc1 (stereo not drawn)	-4	58*
Cc1c(N=Cc2cc(Cl)ccc2O)c(=O)n(-c2ccccc2)n1C	1	-3
COC(=O)CCCC[C@H]1SC[C@@H](NC(N)=O)[C@H]1NC(N)=O	/	26
Cc1oc(C2CCC2)nc1C(=O)Nc1ccc(N2CCOCC2)cc1	-1	11

Screening data deposited in PubChem BioAssay by University of Kansas High Throughput Screening Laboratory.
